Sampled rows, rich in hits. Any-hit rate of the full collection: about 8.7%.
TNAP act mid DEA: human TNAP activation, intermediate phosphate acceptor | activation factor at 20 µM | 64,000 tested, under 10 active | purified TNAP, CDP-star luminescence, 100 mM DEA, 30 min; hits give high values; scale: 0 levamisole-inhibited, 1 vehicle-only enzyme | P05186;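 active = activation factor of at least 2 at 20 µM, relative to controls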
Smad3 inh: inhibitors of human Smad3 transcription factor binding | P84022 | TR-FRET Smad3/Dy647-FoxH1 peptide binding, europium anti-His | inhibition, % at 25 µM | 88,000 tested, 0.29% active | AID 630;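 active = compounds that reduce the energy-transfer binding signal between the protein and its labelled peptide by more than half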;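 also: 0% = Smad3 plus labelled peptide maximal FRET and 100% = peptide-only background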
PostGolgi yeast: growth inhibition of a yeast mutant, post-Golgi transport screen; post-Golgi transport phenotypic cell assay; inhibition, % at 10 µM; 98,000 tested, 0.9% active;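 also: yeast cells grown in 1536-well plates; yeast grown about 18 h at 30C before absorbance read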
DAT uptake mod: modulates human dopamine transporter uptake under cocaine; LLC-PK1 hDAT cells, [14C]-dopamine uptake with cocaine IC80; actives deviate in either direction; Q01959; B-score at 10 µM; AID 449768; 110,000 tested, 1.3% active;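 active = Z score or B-score, a plate-position-corrected score, falls beyond the plate's 99.7% confidence bounds, in either direction; inactive = both scores lie inside the 99.7% bounds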;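 also: scored against the spread of the other compound wells on the same plate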
Cav32 inh: blocks human Cav3.2 T-type calcium channel; O95180; Cav3.2-expressing cells, Fluo-4 calcium fluorescence FDSS; hits give low values; B-score at 10 µM; 100,000 tested, 4% active; AID 449739;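 active = single-dose well whose peak fluorescence ratio is a statistical outlier from its plate by either plate-standardised score or position-corrected B-score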
PostGolgi ctrl: growth of the yeast control strain, post-Golgi counter-screen | efflux-deficient yeast background strain, growth absorbance A615, 16 h | inhibition, % at 10 µM | 98,000 tested, 5% active
Active calls of the source: *; x = no result given. Rule as the data show it, unless noted: active = inhibition above about 30%; inactive = the rest.

SMILES | TNAP act mid DEA | Smad3 inh | PostGolgi yeast | DAT uptake mod | Cav32 inh | PostGolgi ctrl
Cc1ccc(C2=N/C(=C\c3cccs3)C(=O)N2Nc2ccccc2)cc1 | x | 1.8 | 10.9 | 0.0118 | -0.723 | 31.9*
COCCOC(=O)C(C#N)c1nc2ccccc2nc1N1CCN(Cc2ccccc2)CC1 (stereo not given) | 0.8 | 11.3 | 11.2 | 0.00896 | -3.74 | 4.5
O=S(=O)(Nc1ncnc2sc3c(c12)CCC3)c1ccc2ccccc2c1 | x | 0.1 | 4.5 | 0.672 | -4.71* | 18.1
CC(Oc1ccc(C(=O)NCCc2ccccc2)cc1)C(=O)O (stereo not given) | x | -6.3 | -1.0 | -0.57 | 2.05 | 7.4
CCCCCCCCCCS(=O)(=O)N/N=C/c1ccc([N+](=O)[O-])cc1 | x | 13.4 | -2.3 | -0.847 | 0.234 | 5.1
Cc1cccc2c1CC(C)(C)N=C2C1=C(O)CC(C)(C)CC1=O | x | -9.3 | 5.2 | 0.0263 | 1.66 | 7.1
Cc1nc(SCc2cccc(F)c2)[nH]c(=O)c1C#N | 1 | -4.9 | 0.5 | 0.976 | -2.28 | 0.5
Cc1ccc(C)c(N2CCN(C(c3ccc(N(C)C)cc3)c3nnnn3C(C)(C)C)CC2)c1 (stereo not given) | x | 6.7 | x | -0.00784 | -5.54* | x
Cc1[nH]c2c(Br)cccc2c1[C@H]1[C@@H](CC#N)C1(C)C | x | -4.9 | -3.6 | 1.95 | -1.08 | 39.2*
O=C(NCc1ccccn1)C1Nc2ccc(OC(F)(F)F)cc2C2C=CCC12 (stereo not given) | x | x | x | -0.428 | -3.12 | x
CC1(C)c2[nH]c3ccccc3c2C[C@H]2C(=O)N(Cc3ccccc3)C(=O)N21 | x | x | x | 2.84* | -1.19 | x
CCCCNC(=O)C(C#N)c1nc2ccccc2nc1N1CCN(c2ccccc2F)CC1 (stereo not given) | 0.8 | 6.5 | -2.2 | -1.1 | -7.54* | 12.9
CC(=O)Nc1nnc(SCC(=O)NC(C)(C)C)s1 | 0.9 | -3.0 | -4.2 | -0.37 | -2.36 | 31.8*
CCC(=O)N[C@@H]1CC(C(C)(C)NC(=O)CC)CC=C1C (stereo not given in full) | 0.9 | -18.4 | -1.6 | -9.91* | 0.688 | -3.0
CCC(=O)N1CCc2cc(Br)cc(S(=O)(=O)CCC(=O)NCCc3ccccc3)c21 | x | 0.2 | -1.3 | -0.129 | 0.586 | 14.3
CCN(Cc1ccccc1)S(=O)(=O)c1ccc(S(=O)(=O)N(Cc2cccc(OC)c2)CC2CCCO2)cc1 (stereo not given) | x | x | 0.5 | -0.0119 | -6.72* | -1.5
CC1(C)CC(=O)C2=C(C1)c1c(ccc3ccccc13)NC2c1ccc(Br)o1 (stereo not given) | x | 10.5 | 13.7 | 0.241 | -1.4 | 69.3*
O=C(CSc1nn(-c2ccc(Cl)cc2)c(=S)s1)N1CCN(C(=O)c2ccco2)CC1 | 0.9 | 1.1 | -42.4 | -0.252 | -1.63 | 51.8*
CCOC(=O)CSc1nnc2n(Cc3ccccc3)c(=O)c3c4c(sc3n12)CCC4 | 0.9 | -4.4 | -6.1 | -1.48* | 0.657 | 21.8
Clc1ccccc1CSc1snnc1-c1ccccc1 | x | x | -1.9 | -0.0292 | 0.599 | 5.7
CCNc1nc(N)c(C(=C(C#N)C#N)c2ccccc2)s1 | x | x | -0.3 | 1.35 | 0.0449 | 3.7
COCC(C)OC(=O)C(C#N)c1nc2ccccc2nc1N1CCN(Cc2ccccc2)CC1 (stereo not given) | 0.8 | 0.7 | 3.9 | 1.1 | -6.12* | 20.5
COC(=O)c1c(-c2ccco2)csc1NC(=O)C1CC=CCC1C(=O)O (stereo not given) | 1 | 7.4 | 0.0 | 1.4 | 0.636 | 6.5
CC1Cc2ccccc2N1C(=O)CSc1nnc2c(n1)[nH]c1ccc(F)cc12 (stereo not given) | x | -2.1 | x | 0.258 | -5.94* | x
O=C(CN1CCN(c2ccc(F)cc2)CC1)Nc1cc(C(F)(F)F)ccc1Cl | 1 | -12.8 | -3.7 | 0.792 | x | 47.6*
SMILES | TNAP act mid DEA | Smad3 inh | PostGolgi yeast | DAT uptake mod | Cav32 inh | PostGolgi ctrl
COc1ccc(Nc2nc3ccccc3nc2NS(=O)(=O)c2cccs2)cc1 | x | 13.7 | 6.1 | -0.778 | -2.58 | 35.5*
CCC1CCCCN1C(=O)COC(=O)c1cc2ccccc2cc1O (stereo not given) | 0.9 | 2.7 | -2.9 | 0.287 | -3.1 | 5.2
COC(=O)C1=C(Nc2ccc(C)cc2)C=C(C)C(C(=O)OC)C1c1ccc(OC)cc1 (stereo not given) | x | 10.7 | x | 1.57 | -4.11* | x
Cc1cc(C)n(CC2CC(=O)N(c3ccc(C)c(Cl)c3)C2=O)n1 (stereo not given) | 1.1 | -8.9 | x | x | x | x
Clc1ccc2c(c1)C(N1CCNCC1)Cc1ccccc1S2 (stereo not given) | x | 11.2 | x | 0.452 | -0.774 | x
CCC(=O)N1CCN(c2ccc(NC(=O)c3c(F)c(F)c(OC)c(F)c3F)cc2)CC1 | x | -2.0 | -5.0 | -0.157 | -2.56 | 5.6
O=C(Nc1ccc(F)cc1)NC1(C(=O)NCc2ccco2)CCCCC1 | 0.9 | 1.4 | 4.2 | 0.101 | 0.425 | 31.5*
COc1ccc(-n2c(O)cnc2Nc2nc(C)cc(C)n2)cc1OC | x | 3.4 | -11.6 | 1.62 | x | 31.8*
COc1ccc(NC(=O)CN2CCN(CC(=O)Nc3ccc4c(c3)OCO4)CC2)cc1 | 0.9 | 4.1 | 19.0 | 0.608 | -0.966 | 0.9
CCCCNC(NCCCC)=C(S(=O)(=O)CC)S(=O)(=O)CC | 0.9 | -3.7 | 9.1 | 0.0125 | x | -1.6
O=C(O)CCC(=O)Nc1ccccc1C(=O)NCc1ccco1 | x | -4.4 | x | -0.646 | -0.0835 | x
O=C(Cc1c[nH]c2ccccc12)Nc1nc2ccccc2[nH]1 | 1 | 11.1 | -0.9 | -0.563 | -6.27* | 17.9
Cc1nc(-n2nnc3ccccc32)c2c3c(sc2n1)CCCC3 | 1 | 7.9 | 2.5 | 0.199 | -1.02 | 32.2*
O=C(O)CCCNC(=O)OCc1ccccc1 | 0.9 | 12.4 | -2.9 | -1.14 | -0.0393 | 26.8
COc1cc(OC)cc(-c2cc3nc(C)cc(N4CCN(C(=O)c5ccco5)CC4)n3n2)c1 | x | x | -11.2 | x | x | 30.2*
Cc1csc(N2CCc3ccccc32)n1 | 0.9 | 5.0 | 13.0 | 0.241 | -0.0293 | 31.3*
COCCCNC(=O)c1cccc(C(=O)NCCCOC)c1 | 0.9 | -0.7 | -2.3 | -1.55 | 0.803 | 41.4*
S=c1[nH]nc(-c2cccnc2)n1/N=C/c1cccs1 | x | x | 4.5 | -0.118 | 1.47 | 26.9
O=C(Nc1cccc(-c2cn3ccsc3n2)c1)c1ccccc1 | 0.9 | 1.5 | -8.6 | 1.4 | 1.08 | 4.6
COc1cc(CNCCO)cc(Br)c1OCc1cccs1 | x | x | 20.2 | 0.474 | 0.0179 | 3.7
CCC(C)NC(=O)c1c(N)n(/N=C/c2cccnc2)c2nc3ccccc3nc12 (stereo not given) | 1 | -2.8 | 0.5 | 0.13 | 0.0358 | 15.8
